Assay in all cases: NCI-60 one-dose screen, 48 h (100 = growth as untreated, 0 = no growth, -100 = all killed)
What all share (details): 10 µM unless noted

In test [1] the test system is SK-MEL-2 melanoma.
In test [2] the test system is EKVX NSCLC.
Test [3] deals with SN12C renal.
Test [4] relates to UO-31 renal.
For test [5], the system named is TK-10 renal.
In test [6] the test system is ACHN renal.
Test [7] relates to A498 renal.
Test [8] deals with CCRF-CEM leukemia.
Test [9] deals with MOLT-4 leukemia.

Molecules are shown by their SMILES. About 83,000 compounds went through this panel and 20% of them were active in at least one assay; those are over-represented in the sample as a whole.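 Plates (96-well) were seeded with cells, treated with compound at one concentration, and incubated for 48 hours before percent growth was determined.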 Values without a mark were called inactive. Activity calls are given as the source filed them. How the source made its calls: active means growth percent below 10; inactive means the rest.

`Cn1cc(-c2nonc2-c2c[nH]c3ccccc23)c2ccccc21`: the growth is 51.2% in test [1]; 26% in [2]; 23.4% in [3]; 15.6% in [4]; 47.7% in test [5]; 31.1% in test [6]. Besides, the growth in [7] was -13.4% (active); in [8], 7.68% (active); in test [9], 8.23% (active).
Regarding `COc1ccc(/C=C/C(=O)c2cc3c(N)c(C(=O)Nc4ccc(OC)cc4)sc3nc2C)cc1`, the growth in [1] is 15.4%; in test [2], 45.2%; in test [3] it was 31.6%; in [4] it was 41%; in [5], 40.8%; in [6], 42.6%. Further, the results for the growth in test [7], in test [8] and in [9] were 18.6%, 19.9% and 33.3%, respectively.
As to `CC(C(=O)O)n1c(O)c(C=Nc2cccnc2)sc1=S` (configuration not stated), the growth is 114% in [1]; 96.4% in test [2]; 88.7% in test [3]; 50% in [4]; 111% in [5]; 102% in [6]. Also, the growth is 95.4% in test [7], 92.7% in test [8] and 94% in test [9].
Regarding `Nc1c(C(=O)Nc2ccccn2)sc2nc3c(cc12)C(O)CCC3` (configuration not stated), the growth in test [1] was 43.8%; in test [2], 42.1%; in test [3], 44.3%; in [4] it was 43.6%; in test [5] it was 47.4%; in [6], 46.2%. Besides, the growth is 3.12% (active) in test [7], 6.62% (active) in test [8] and 34% in test [9].
In the case of `C=C1C(=O)O[C@H]2[C@H]1CC/C(COC(=O)/C=C\C(=O)NCc1ccc(Cn3c(=O)sn(-c4ccccc4)c3=O)cc1)=C\CC[C@@]1(C)O[C@@H]21`, the growth was 89.8% in test [1]; 98.9% in test [2]; 83.1% in test [3]; 59.4% in test [4]; 67.1% in test [5]; 42.1% in test [6]. The results for the growth in test [7], in test [8] and in test [9] were 91.2%, 1.9% (active) and 25.3%, respectively.
Consider `Cc1[nH]c(C(=O)Nc2cccc(OC3CCNCC3)c2)c(Cl)c1Cl`, for which the growth was 88.4% in test [1]; 86.1% in [2]; 70.3% in test [3]; 67.1% in test [4]; 123% in [5]; 62.8% in [6]. The growth is 25.1% in test [7], 55.3% in test [8] and 41.5% in [9].
With `CCCCCCC(CCCC)COC(=O)c1ccc(Cl)cc1` (configuration not stated), the growth in [1] is 109%; in test [2] it was 112%; in test [3], 105%; in test [4], 98%; in [5], 110%; in [6], 110%. The growth in [7] was 93.9%; in [8], 105%; in test [9], 98.8%.
Take `CCn1c2ccc(O)cc2c2c(C)c3c[n+](C(C)C)ccc3c(C)c21`: the growth in test [1] is 35%; in [2] it was 75.4%; in [3], -1.36% (active); in [4], 68.3%; in test [5] it was 105%; in [6] it was 35.2%. In addition, the growth in [7] was 68%; in test [8], 36.5%; in test [9], 22.2%.
On to `c1ccc(CCc2ccccc2-c2cc(-c3ccccc3)on2)cc1`, for which the growth in test [1] is 86.4%; in test [2], 86.4%; in test [3], 85.5%; in [4], 75.5%; in [5], 110%; in [6], 89.2%. The values for the growth in [7], in test [8] and in test [9] were 89%, 82.7% and 73.1%, respectively.
As to `O=C(Nc1cccc(NC(=O)C2CCCCC2)c1)c1ccccn1`, the growth in [1] is 100%; in [2], 92%; in test [3], 102%; in test [4], 88.7%; in test [5] it was 112%; in test [6], 103%. Further, the growth in test [7] is 96.1%; in test [8], 106%; in test [9], 91.3%.
As for `CC/C=C\C/C=C/C=C1/C(=O)C=C[C@@H]1C/C=C\CCCC(=O)OC`, the growth in test [1] is 92.6%; in [2], 99.4%; in [3] it was -8.45% (active); in test [4], 28.2%; in test [5], 31.6%; in test [6], 14.1%. Moreover, the growth in [7] was 109%; in test [8], 1.18% (active); in test [9] it was 5.5% (active).
As to `COc1ccc2cc(-c3ccc(-c4ccc(C(=N)N)s4)s3)ccc2c1`, the growth in test [1] was 95.3%; in test [2] it was 0.97% (active); in test [3] it was -55.2% (active); in [4], 36.6%; in [5], 89.6%; in [6], 27%. The values for the growth in test [7], in test [8] and in test [9] were 73.6%, -14% (active) and 1.6% (active), respectively.
In the case of `C#CC#CC#CC#CC#CC#CC#CC#CC[C@H]1OC[C@H](COC(=O)O[C@@H](C(=O)O[C@H]2C[C@@]3(O)[C@@H](OC(=O)c4ccccc4)[C@@H]4[C@]5(OC(C)=O)CO[C@@H]5C[C@H](O)[C@@]4(C)C(=O)[C@H](OC(C)=O)C(=C2C)C3(C)C)[C@@H](NC(=O)c2ccccc2)c2ccccc2)O1`, the growth in [1] is 73.9%; in test [2], 74.5%; in [3], 46.5%; in [4], 100%; in test [5] it was 102%; in test [6], 87.6%. The growth is 50.2% in [7], 26.7% in test [8] and 43.3% in [9].

The values are drawn from PubChem BioAssay (NCI).
